Results filed as inconclusive are left out. Where a call stands in place of a potency, no number is given. A number with no mark means an inactive call. Active and inactive are the calls of the source. Calls come from the whole dose curve; as a rule, active = well fitted cell-killing curve with a large enough effect; inconclusive = small, poorly fitted or top-dose-only effect, or effect the other way; inactive = flat fitted curve, though single readings scatter.

This test relates to CASKI. The experiment in a line: Primary qHTS to identify gynecologic anti-cancer compounds using libraries of approved drugs and bioactive compounds (AID 1345084). Note: nearly all actives have a fitted effect of over 55% in size. The following applies: Gynecologic cancer cell panel viability, ATPlite luminescence, 48 h; series mostly up to 57.5 µM. In a few lines:
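Measured: luminescence after ATPlite addition (15 min, RT). Exposure: 48 h, 37 C, 5% CO2.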
For `COC(=O)CC(C)(O)CC(=O)OCc1ccc(O[C@@H]2O[C@H](CO)[C@@H](O)[C@H](O)[C@H]2O)cc1` (some centres not stated), the Potency result is “inactive”.

For the compound `CC[C@@H](O)C[C@@H]1C(C)=C[C@@H]2CCCC[C@@H]2[C@@]1(C)C(=O)O`, the Potency entry was “inactive”.

Take `C=C1CCC2C(C)(C(=O)O)CCCC2(C)C1CC/C(=C\CO)CO` (configuration not stated): the Potency result was “inactive”.

For the compound `Cc1oc2ccccc2c1CNC(=O)NCc1cccs1`, the Potency result is “inactive”.

As to `CCC(C)C(=O)OC1CC(C)C=C2C=CC(C)C(CCC(O)CC(O)CC(=O)O)C21` (configuration not stated), the Potency result is “inactive”.

As to `C[C@]12C=C[C@@]3(CCC4[C@](C)(CO)CCC[C@@]4(C)C3CC1)C2` (some centres not stated), the Potency entry was “inactive”.

On to `CC(C)CC1NC(=O)C(C)NC(=O)C(CC(C)C)OC(=O)CCCNC1=O` (configuration not stated), for which the Potency result is “inactive”.

Take `COC1/C=C/C(C)(O)C(SCC(N)C(=O)O)CC(=O)OC(C)C(C)CC/C=C/1C` (configuration not stated): the Potency result was “inactive”.

Take `CC/C=C\CC1C(=O)C=CC1(CCCCCCCC(=O)O)OC(C)=O` (configuration not stated): the Potency result was “inactive”.

Regarding `CC1OC(OC2C(C)OC(OC3C(O)C(CO)OC(O[C@H]4CC[C@@]5(C)C(CC[C@]6(C)C5CC=C5C7[C@@H](C)[C@H](C)CC[C@]7(C(=O)O)CC[C@]56C(=O)O)C4(C)C)C3O)C(O)C2O)C(O)C(O)C1O` (some centres not stated), the activity change, negative = cytotoxicity was 1.59% [at 11.6 µM].

As to `C[C@@H]1O[C@@H](OC[C@H]2O[C@@H](OC(CCCCc3ccc(O)cc3)CCc3ccc(O)cc3)[C@H](O)[C@@H](O)[C@@H]2O)[C@H](O)[C@H](O)[C@H]1O` (some centres not stated), the Potency entry is “inactive”.

For `CC(c1ncncc1F)C(O)(Cn1cncn1)c1ccc(F)cc1F` (configuration not stated), the Potency result is “inactive”.

Consider `CC1(C=O)CC[C@]2(C(=O)O[C@@H]3O[C@H](CO)[C@@H](O)[C@H](O)[C@H]3O)CC[C@]3(C)C(=CCC4[C@@]5(C)C[C@H](O)[C@H](O[C@@H]6OC[C@@H](O)[C@H](O)[C@H]6O)[C@@](C)(CO)C5CC[C@]43C)C2C1` (some centres not stated), for which the activity change, negative = cytotoxicity was 0.835% [at 11.6 µM].

For the compound `O=C(O)/C=C/c1cc2c(cc1O[C@@H]1O[C@H](CO)[C@@H](O)[C@H](O)[C@H]1O)OCO2`, the Potency result was “inactive”.

For the compound `CC(C)O[C@@H]1O[C@H](CO)[C@@H](O)[C@H](O)[C@H]1O`, the Potency entry is “inactive”.

For `CC1=C2C3OC(=O)C(C)C3(O)CCC2(C)CCC1O` (configuration not stated), the Potency result was “inactive”.

On to `COC(=O)CC1CC(c2ccc(O)cc2)=NO1` (configuration not stated), for which the Potency entry is “inactive”.

As to `CC(=O)C12OC(C)(C)OC1CC1C3CCC4=CC(=O)C=CC4(C)C3(F)C(O)CC12C` (configuration not stated), the Potency result was “inactive”.

On to `C[C@H]1O[C@@H](O[C@H]2CC[C@@]3(C)C(CC[C@]4(C)C3CC=C3C5CC(C)(C)CC[C@]5(C(=O)O)CC[C@]34C(=O)O)C2(C)C)[C@H](O)[C@@H](O)[C@@H]1O` (some centres not stated), for which the Potency result is “inactive”.

In the case of `C=C1CCC2C(C)(C(=O)OC)CCCC2(C)C1CCC(C)CC(=O)O` (configuration not stated), the Potency entry was “inactive”.

Regarding `COc1ccccc1Oc1ccc(N(Cc2cccnc2)S(=O)(=O)CC(F)(F)F)cc1`, the Potency entry was “inactive”.

In the case of `COc1ccc(Cl)c(Nc2nc3ccccc3nc2NS(=O)(=O)c2cccc(NC(=O)C(C)(C)N)c2)c1`, the Potency result was “inactive”.

For `COC(=O)C1=CO[C@@H](O[C@@H]2O[C@H](CO)[C@@H](O)[C@H](O)[C@H]2O)[C@H]2[C@@H]1C=C[C@@]21C=C([C@H](C)O)C(=O)O1`, the Potency result was “inactive”.

As to `CC1(C)CC2=C3C=CC4C5(C)CCC(O)C(C)(C)C5CCC4(C)C3(C)CCC2(C)C(O)C1` (configuration not stated), the Potency result was “inactive”.

Consider `O=C(O)c1ccc(OC2OC(CO)C(O)C(O)C2O)cc1` (configuration not stated), for which the Potency result is “inactive”.

On to `CC(C)CN(C[C@@H](O)[C@H](Cc1ccccc1)NC(=O)O[C@@H]1CO[C@H]2OCC[C@H]21)S(=O)(=O)c1ccc(N)cc1`, for which the Potency entry was “inactive”.

Consider `C=C1C[C@]23C[C@H]1CC[C@H]2[C@@]1(C)CCC[C@@]2(C)C(=O)O[C@@H]([C@@H]3O)[C@@H]12`, for which the Potency entry was “inactive”.

`CC(=O)O[C@H]1C[C@@]2(C)[C@@H](CC[C@H]3[C@@]4(C)C=CC(=O)[C@@H](C)[C@@H]4[C@H](O)C(=O)[C@@]32C)/C1=C(/CCC=C(C)C)C(=O)O`: the Potency result was “inactive”.

Regarding `COC(=O)N[C@H](C(=O)N1[C@@H]2CC[C@@H](C2)[C@H]1c1nc2ccc(-c3ccc4c(c3)C(F)(F)c3cc(-c5cnc([C@@H]6CCC7(CC7)N6C(=O)[C@@H](NC(=O)OC)C(C)C)[nH]5)ccc3-4)cc2[nH]1)C(C)C`, the Potency entry is “inactive”.

As for `COc1ccc(C2(O)c3ccccc3NC(=O)C2O)cc1` (configuration not stated), the Potency result is “inactive”.

Turning to `O=C(CN1C(=O)C2(CCCC2)NCC1c1cc(F)cc(F)c1)Nc1ccc2c(c1)CC1(C2)C(=O)Nc2ncccc21` (configuration not stated), the Potency result was “inactive”.

With `C=C1C(=O)OC2CC3(C)C(CC12)C(C)=CC(O)C3OC(C)=O` (configuration not stated), the Potency entry is “inactive”.

The values are drawn from PubChem BioAssay (NCATS).
